Screen size: about 390,000 compounds; about 17,000 (4.4%) were called active. Roughly 8% stayed inconclusive and do not appear here. The list comes from a sample in which actives are over-represented; it also holds similar structures and randomly drawn compounds. Unmarked numbers belong to inactive results. The call rests on the fitted dose curve; in most records, active means well fitted inhibition curve with a large enough effect; inconclusive means small, poorly fitted or top-dose-only effect; inactive means no such curve, though single readings can be large or run the other way.
molecular target: Lysine-specific demethylase 4A (Homo sapiens) (UniProt O75164); experiment: qHTS Assay for Inhibitors of JMJD2A-Tudor Domain; details: AlphaScreen JMJD2A-Tudor / H3K4me3 peptide binding; series mostly up to 114 µM; activity change, negative = inhibition: at the top concentration; further: nearly all actives have a fitted effect of over 50% in size
Excerpt: JMJD2A is a jumonji-domain-containing lysine demethylase that uses Fe(II) together with 2-OG to effect oxidative demethylation of histones. Methylation is one of many […] modification that affect epigenetic transcription. […] It is proposed that the functions of JmjD2A binding to the histones, is to maintain marks after they are installed and to spread the modifications by […], establishing a self-propagating cycle for rapid methylation over a large area of chromatin. […] Thus, small molecule targeting of the JMJD2A-tudor domain interaction with its target methylhistone mark is expected to enable sophisticated experiments probing the fine regulatory pathways leading to selective demethylation of a given methyllysine locus based on the methylation state of adjacent histone marks. A quantitative high throughput AlphaScreen has been developed to identify small molecule inhibitors based on a protocol published by NCGC and SGC [4].
Although AlphaScreen has significant advantages with its utility in a variety of epigenetic target assays, the primary screening data provided in this deposition should be used with caution due to the prevalence of screening artifacts. The top compound concentration tested was high (>100uM) in this assay, which increases number of actives and potential artifacts. An AlphaScreen counterscreen is highly recommended to be run against any putative actives to eliminate non-specific artifacts. Alternatively, one can use other AlphaScreen assays in PubChem to filter out promiscuous hits.
[1] Lee, J. et al. Distinct binding modes specify the recognition of methylated histone H3K4 and H4K20 by JMJD2A-tudor. Nat Struct Mol Biol. 15(1); 109-11. 2008. PMID: 18084306
[2] Yasgar, et al. Compound Management for Quantitative High-Throughput Screening. JALA. 2008 Apr;13(2):79-89. PMID: 18496600
[3] Inglese, et al. Quantitative high-throughput screening: a titration-based approach that efficiently identifies biological activities in large chemical libraries. Proc Natl Acad Sci. 1;103(31):11473-8. 2006. PMID: 16864780
[4] Quinn et al. A homogeneous method for investigation of methyl-dependent protein-protein interactions in epigenetics. Nucleic Acids Res., 38(2):e11. 2010. PMID: […]
[5] Baell,Holloway. New substructure filters for removal of pan assay interference compounds (PAINS) from screening libraries and for their exclusion in bioassays. J Med Chem. 53(7):2719-40. 2010. PMID: 20131845
NIH Molecular Libraries Probe Production Network [MLPCN]
NIH Chemical Genomics Center [NCGC]
Structural Genomics Consortium (SGC)
To each well of a 1,536w plate, 2ul of JMJD2A-Tudor (final 100nM) and 1ul biotinylated histone peptide methylated at Lys4 [b-H3(1-18)K4me3] (final 50nM) were added in 1x PBS buffer, pH 7.4, containing 0.01% Tween-20, using a nanoliter dispenser. Formation of a protein-peptide complex proceeded at room temperature for 30 min. A Kalypsys pin-tool transferred 23nl of library compound solution in DMSO to each well. Following a 30 min incubation of the protein-peptide complex with compounds at room temperature, a mixture of 40 µg/mL each streptavidin-coated donor and nickel chelate acceptor AlphaScreen beads (final 10 µg/mL) was added in a 1ul dispense for a final volume of 4ul, followed by a brief centrifugation (1000 rpm, 1 min). Plates were incubated protected from the light for 20 min at room temperature. Microplates were then read on an EnVision multilabel plate reader using the 1,536 plate HTS AlphaScreen aperture (excitation time 80 ms, measurement time 240 ms).
On the % scale 0 is the no-effect control and ±100 the full control effect; potency means the concentration at half of the fitted maximal effect.

Sequence of Lysine-specific demethylase 4A (Homo sapiens) (O75164 whole entry, looked up, the tested form may be a part): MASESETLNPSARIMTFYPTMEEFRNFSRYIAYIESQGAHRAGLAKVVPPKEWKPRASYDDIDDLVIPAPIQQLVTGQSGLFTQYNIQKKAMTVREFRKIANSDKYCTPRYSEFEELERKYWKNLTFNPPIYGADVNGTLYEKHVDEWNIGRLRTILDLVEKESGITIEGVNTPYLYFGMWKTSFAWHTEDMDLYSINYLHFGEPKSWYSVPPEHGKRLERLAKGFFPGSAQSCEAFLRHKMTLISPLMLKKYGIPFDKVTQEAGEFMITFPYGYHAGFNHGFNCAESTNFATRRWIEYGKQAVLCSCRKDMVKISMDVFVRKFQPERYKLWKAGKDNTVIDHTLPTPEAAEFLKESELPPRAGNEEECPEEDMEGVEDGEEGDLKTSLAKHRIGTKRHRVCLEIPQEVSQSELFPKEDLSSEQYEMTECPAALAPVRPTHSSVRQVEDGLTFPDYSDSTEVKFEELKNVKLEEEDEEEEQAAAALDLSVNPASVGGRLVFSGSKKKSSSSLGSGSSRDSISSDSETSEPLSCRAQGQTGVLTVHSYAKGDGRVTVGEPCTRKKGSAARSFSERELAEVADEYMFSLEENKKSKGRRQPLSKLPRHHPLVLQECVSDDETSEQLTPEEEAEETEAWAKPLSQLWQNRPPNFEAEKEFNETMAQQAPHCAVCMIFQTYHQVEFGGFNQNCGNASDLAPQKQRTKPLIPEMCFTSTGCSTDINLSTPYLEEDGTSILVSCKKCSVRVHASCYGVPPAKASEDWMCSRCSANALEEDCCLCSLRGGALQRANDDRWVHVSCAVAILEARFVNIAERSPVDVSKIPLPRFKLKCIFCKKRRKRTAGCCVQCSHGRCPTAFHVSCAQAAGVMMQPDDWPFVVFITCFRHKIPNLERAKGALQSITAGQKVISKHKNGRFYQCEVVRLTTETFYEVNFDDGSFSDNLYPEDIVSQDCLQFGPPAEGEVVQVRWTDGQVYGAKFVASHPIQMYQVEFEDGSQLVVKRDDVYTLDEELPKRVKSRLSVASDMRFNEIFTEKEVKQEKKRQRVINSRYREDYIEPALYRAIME

With `O=C(O)c1cc[c]([Sb](=[O])([OH])[OH])cc1[N+](=O)[O-]` the Potency was 0.316 µM (active).
In the case of `COC(=O)N(c1ccc(OC)cc1)P1(=S)OCCC(C)O1` (stereo not given), the Potency was 79.4 µM (active).
For `c1ccc(CCNC2CCCCCC2)cc1`, the Potency was 70.8 µM (active).
`c1cc2c(cc1CCNC1CCCCCC1)OCO2` was tested, and the Potency was 3.16 µM (active).
For `Nc1ccc(C(=O)N/N=C2/CN3CCC2CC3)cc1`, the Potency was 89.1 µM (active).
For `CCOc1cc(N2CCOCC2)c(OCC)cc1NC(=O)C1=NN(c2cccc(C)c2)C(=O)CC1`, the Potency was 50.1 µM (active).
In the case of `COc1ccc(CNCCc2c[nH]c3ccccc23)cc1OC`, the Potency was 79.4 µM (active).

Compared with `O=C(c1ccccc1[N+](=O)[O-])N1CCC2(CC1)OCCO2`, `COC(=O)C1=C(c2ccccc2)C[C@@H]2CC[C@H]1N2C(=O)N1CCCCC1` is lower in “activity change, negative = inhibition” value: -6.21% for the first, -13.1% for the second.

First: C[C@@]1([C@@H](NP(=O)(c2ccccc2)c2ccccc2)c2ccccc2)C[C@H]1CCO
Second: S=P(c1ccccc1)(c1ccccc1)c1c(-c2ccccc2)[nH]c2ccccc12
The “activity change, negative = inhibition” value of the first is higher: -5.04% for the first, -27.2% for the second.

Going from `CCC(=O)c1ccc(OCC(=O)N2CCN(CC(=O)Nc3ccc(C)cc3)CC2)cc1` to `COC(=O)C1=C(c2ccc(Cl)c(C(F)(F)F)c2)C[C@@H]2CC[C@H]1N2C(=O)NC1CC1`, the “activity change, negative = inhibition” value falls from 21.2% to -5%.

Going from `O=C1NC(=O)C(Cc2ccccc2)C(=O)N1` to `c1ccc(CC2CCCCN2)cc1` (stereo not given), the “activity change, negative = inhibition” value falls from -8.28% to -17.5%.

First: OC(CNC1CCCCC1)c1ccccc1 (stereo not given)
Second: CCCC[N+]1(C)C2CC(OC(=O)C(CO)c3ccccc3)CC1C1OC12 (stereo not given)
The “activity change, negative = inhibition” value of the first is lower: -6.35% for the first, -1.44% for the second.

Compared with `c1cc2c(cc1[C@H]1OC[C@H]3[C@@H]1CO[C@@H]3c1ccc3c(c1)OCO3)OCO2`, `Cc1cccc(-n2c(O)c(/C=N/N3CCOCC3)c(=O)[nH]c2=S)c1` is higher in “activity change, negative = inhibition” value: -20.7% for the first, -3.47% for the second.

`O=P1(Oc2ccccc2)CC(O)C(O)C(COCc2ccccc2)O1` (stereo not given) and `CNP1(NC)=Nc2nn(-c3ccccc3)c(N)c2C(c2ccccc2)=N1` are the same in “activity change, negative = inhibition” value: -14.5% for the first, -14.5% for the second.

Compared with `O=C1C2(Cl)C3(Cl)C4(Cl)C(Cl)(Cl)C5(Cl)C3(Cl)C1(Cl)C5(Cl)C24Cl` (stereo not given), `CC1CC=CCC12C(=O)NC(=S)NC2=O` (stereo not given) is higher in “activity change, negative = inhibition” value: -25.5% for the first, -2.78% for the second.

Compared with `CCN1C(=O)NC(=O)C2(CCCC2)C1=O`, `CCN1CC2C3CCC(C)(O3)C2C1` (stereo not given) is lower in “activity change, negative = inhibition” value: -12.5% for the first, -21.9% for the second.

Compared with `c1cncc(CNCCc2c[nH]c3ccccc23)c1`, `C/C(CCc1c[nH]c2ccccc12)=N\O` is higher in “activity change, negative = inhibition” value: -11.6% for the first, -5.13% for the second.

For `CC1([N+](=O)[O-])COP(=O)(Nc2ccc(F)cc2)OC1` (stereo not given), the “activity change, negative = inhibition” value was -4.86%.

In the case of `Cn1c(O)c(C=NCCN2CCNCC2)c(=O)n(C)c1=O`, the “activity change, negative = inhibition” value was -6.87% [at 57.1 µM].

For `Cc1ccc(CN2CCCC(C(=O)c3ccc4c(c3)OCO4)C2)cc1C` (stereo not given), the activity change, negative = inhibition was -17.6% [at 11.4 µM].

— PubChem BioAssay AID504339 (National Center for Advancing Translational Sciences (NCATS), 2011)
